From PubChem
CBX7 AlphaScr: CBX7 chromodomain binding inhibitors, primary screen, biochemical, AlphaScreen. actives 1.1% (n = 66,000). AID 1224903, 2016. normalised signal (fraction of DMSO) (concentration not given with the values). AlphaScreen His6-CBX7 / biotin-H3K27me3 peptide binding; active compounds read low; in the data active = normalised signal below about 0.5
Target sequence (O95931 whole entry, looked up): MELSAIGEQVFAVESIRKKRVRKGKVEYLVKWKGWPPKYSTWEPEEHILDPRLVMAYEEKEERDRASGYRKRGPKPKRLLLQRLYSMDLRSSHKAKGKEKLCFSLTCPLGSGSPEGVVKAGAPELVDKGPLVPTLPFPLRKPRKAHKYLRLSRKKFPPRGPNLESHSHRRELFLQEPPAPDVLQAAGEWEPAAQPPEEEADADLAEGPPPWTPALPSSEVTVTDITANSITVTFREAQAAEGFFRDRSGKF
Starred values were filed as active, the others as inactive. The entries come from a sample that favours hits as a whole.

SMILES	CBX7 AlphaScr
O=C(C1CC1)N1CCc2cc(S(=O)(=O)N3CCN(c4cccc(C(F)(F)F)c4)CC3)ccc21	1
CCCNc1c(NC2CCN(C(=O)OCC)CC2)c(=O)c1=O	0.809
Cc1c(C(=O)CN2CCOCC2)nnn1-c1nonc1N	1.03
COc1ccc(CCNc2oc(COc3ccc(F)cc3)nc2C#N)cc1OC	0.547
COc1cc(Cl)c(C)cc1NC(=O)Cn1nc(Cc2cccnc2)c2ccccc2c1=O	0.677
COc1ccc(Nc2ncccc2C(=O)Nc2cccc(C(F)(F)F)c2)cc1	0.722
COc1ccc(Nc2cc(C(=O)NCCCN(C)Cc3ccccc3)c3ccccc3n2)cc1OC	0.436*
Cc1ccc(Nc2c(-c3cccnc3)nc3cc(C)ccn23)cc1	0.914
COc1ccc(-c2csc(N3CCN(c4ccccn4)CC3)n2)cc1	1.03
O=c1nc(-c2ccccc2)c2cc(Br)ccc2[nH]1	0.954
NC(=O)CSc1nnc2c(n1)[nH]c1ccccc12	1.02
O=C(Nc1ccccc1Cl)C(Cc1ccccc1)N1C(=O)c2ccccc2C1=O (stereo unspecified)	1.41
Fc1ccc(Nc2c(-c3ccccn3)nc3ccc(Br)cn23)cc1	0.946
COc1ccc(C(=O)N2CC(=O)Nc3ccc(Cl)cc3C2c2ccc(F)cc2)cc1OC (stereo unspecified)	0.75
CCOc1ccc2nc(N3CCC(C(=O)N4CCN(c5ccccc5)CC4)CC3)sc2c1	0.955
CCOCCCNC(=O)c1ccc2c(c1)N(Cc1ccc(Cl)cc1)C(=O)c1ccccc1S2	0.574
COc1ccc(OC)c(NC2c3ccccc3C(=O)N2c2ccc(Cl)cc2)c1 (stereo unspecified)	0.638
Cc1c(C(=O)NCCc2ccccc2)oc2ccc(S(=O)(=O)N3CCCC3)cc12	0.962
CC(=O)Nc1ccc(Nc2nc(-c3sc(C)nc3C)cs2)cc1	0.864
CC(=O)Nc1nc(C)c(-c2csc(Nc3ccc(Cl)cc3)n2)s1	1.01
Cc1ccc(Nc2c(-c3ccccc3)nc3ccccn23)cc1	0.976
COc1ccc(OC)c(NC(=O)c2c(NCc3cccs3)sc3c2CCCC3)c1	0.593
O=C(Nc1nnc(-c2ccc(F)cc2)o1)c1ccc(S(=O)(=O)N2CCOCC2)cc1	0.00366*
Cc1[nH]c2ccccc2c(=O)c1CN1CCC(C)CC1	1.06
Cc1ccn2c(Nc3ccc(F)cc3)c(-c3ccccn3)nc2c1	0*
SMILES	CBX7 AlphaScr
COc1ccc(Cl)cc1-n1nc(C)c2c1CC(c1ccccc1)CC2=O (stereo unspecified)	1.15
CCCCN(CCCC)S(=O)(=O)c1ccc(C(=O)Nc2nnc(C3CC3)o2)cc1	0.0448*
Cc1nn(CC(=O)NCCc2c(C)[nH]c3ccc(OCc4ccccc4)cc23)c(C)c1Cl	0.484*
CCN(C(=O)Cn1nc(Cc2cccnc2)c2ccccc2c1=O)c1cccc(Cl)c1	0.968
CN(Cc1ccccc1)S(=O)(=O)c1ccc(C(=O)Nc2nc(-c3ccccn3)cs2)cc1	0.94
Oc1c(Br)cc(CN2CCCCC2)c2cccnc12	0.00571*
COc1ccc(-c2cn3nc(-c4ccc(F)cc4)c(-c4ccc(F)cc4)nc3n2)cc1	1.22
O=C(NC1CCCC1)c1c[nH]c2ccc(S(=O)(=O)Nc3ccc4c(c3)OCCO4)cc2c1=O	0.934
CC1CCN(CCCNC(=O)c2cnc(N3CCN(c4ncccn4)CC3)c3ccccc23)CC1	1.09
CC1CCN(CCCNC(=O)c2cc(-c3ccncc3)nc3ccccc23)CC1	1.02
Cc1ccc(C(=O)Nc2ccccc2)cc1S(=O)(=O)N1CCOCC1	1.02
Cc1nc(Oc2cccc(C(F)(F)F)c2)c2c3c(sc2n1)CCC3	1.08
CC(C)c1ccc(NC(=O)C2CCC(CNS(=O)(=O)c3cccc4cccnc34)CC2)cc1 (stereo unspecified)	1.04
CCOC(=O)c1cnc2c(C)cc(C)cc2c1Nc1ccc(F)cc1	1.23
Cc1ccc(Nc2c(-c3ccccn3)nc3cc(C)ccn23)cc1	0.000961*
CCCn1cc(C2CC(=O)N(c3ccc(C)cc3)C2=O)c2ccccc21 (stereo unspecified)	1.02
COc1ccc(C(=O)Nc2nnc(C3CCCCC3)s2)c(OC)c1	1.02
CC1CC(C)CN(S(=O)(=O)c2ccc(C(=O)Nc3nnc(C4CC4)o3)cc2)C1 (stereo unspecified)	0.0653*
CNCC(=O)Nc1c2c(nc3c1CCC3)CCCC2	0.485*
CC(C)NC(=O)Cn1ncc2ccsc2c1=O	1.03
COc1ccc(Cc2noc(-c3cc(-c4ccncc4)nc4ccccc34)n2)cc1	0.486*
COc1ccccc1N1CCN(Cc2cc(Cl)c3cccnc3c2O)CC1	0.000865*
Cc1ccc(-c2nc3ccccn3c2Nc2ccc(F)cc2)cc1	0.853
O=C(Nc1nnc(C2CC2)o1)c1ccc(S(=O)(=O)N2CCCCC2)cc1	0.0124*
CC(C)c1ccc(CNc2ccc3oc(-c4ccccc4)nc3c2)cc1	1.41
SMILES	CBX7 AlphaScr
COc1ccc(NC(=O)C2CCN(S(=O)(=O)c3cccnc3)CC2)cc1OC	1.04
N#Cc1nc(COc2ccc(Br)cc2)oc1N1CCCCCC1	0.416*
O=C(Nc1nnc(-c2ccc3c(c2)OCO3)s1)c1ccccc1Br	1.04
Cc1cc(C)n(-c2nc3ccccc3nc2Nc2ccc(F)cc2)n1	1.2
Cc1cccc2nc(-c3ccsc3)c(Nc3ccc(C(C)C)cc3)n12	0.814
COc1ccccc1Nc1cc(C)nc2c(C)cccc12	1.07
Cc1cc(C)cc(Nc2cc(C(=O)NCCN3CCOCC3)c3ccccc3n2)c1	1.17
CCOc1ccccc1CNC(=O)CCCc1cn(C)c2ccccc12	0.381*
CCCCCC1CCC(c2ccc(-c3nc(-c4ccncc4)no3)cc2)CC1 (stereo unspecified)	1.02
Cc1ccc(C(=O)Nc2c(C(=O)N3CCN(C)CC3)cnn2-c2ccccc2)cc1	0.932
Cc1ccc(-c2nnc(Nc3ccc(Cl)cc3)c3ccccc23)cc1S(=O)(=O)N1CCCCC1	0.903
CC1CCCN(c2nc3nonc3nc2Nc2ccc3c(c2)OCO3)C1 (stereo unspecified)	0.824
O=C(Nc1ccc(-c2noc(COc3ccc(Br)cc3)n2)cc1)c1ccncc1	0.998
COc1ccccc1-c1cc(C(F)(F)F)nc(N2CCN(c3ccccc3OC)CC2)n1	1.22
COc1ccc(Cl)cc1C(=O)Nc1ccc2nc(N3CCN(C)CC3)cc(C)c2c1	1.05
CCCN(C(=O)CCc1nc(-c2ccc(C)cc2)no1)c1ccc(CC)cc1	0.874
CN(C)S(=O)(=O)c1ccc(C(=O)Nc2nnc(-c3ccc(F)cc3)o2)cc1	0.044*
COc1ccc(Nc2ncc(C(=O)Nc3cnc4ccccc4c3)c3ccccc23)cc1	0.896
COC(=O)c1cnc(NCCCN2CCC(C)CC2)c2ccccc12	1.07
CC1CCN(S(=O)(=O)c2ccc3[nH]c(=O)cc(C(=O)NCCc4ccccc4)c3c2)CC1	1.13
O=C(Nc1nnc(-c2ccc(Cl)s2)o1)c1ccc(S(=O)(=O)N2CCOCC2)cc1	0.00635*
COc1ccc(-c2nnc(NC(=O)c3ccc(S(=O)(=O)N(C)c4ccccc4)cc3)o2)cc1	0.94
COc1ccc(NC(=O)C(c2ccccc2)N(C)C(=O)CC2NC(=O)NC2=O)cc1 (stereo unspecified)	1.1
CCOC(=O)c1cnc2ccc(OCC)cc2c1Nc1ccc(C)c(C)c1	1.21
